Over roughly 3,600 compounds, “viability index relative to DMSO control” has its median near 0.81; the lowest 2% begin near 0.13. The full list was thinned out, with the lowest values kept by preference.
Tested on: Plasmodium falciparum NF54 stage V gametocytes
Experiment: viability index relative to DMSO control (fraction); higher = less gametocyte killing
Details: 1.25 µM, incubation time: 72 h
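Also: Saponin-lysis sexual stage assay in serum-free medium: MitoTracker Red CMXRos staining plus saponin, high-content imaging, particle count per well divided by plate mean of DMSO wells.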

| Structure (SMILES) | viability index |
| --- | --- |
| Cc1ccc(NC(=O)c2ccc(NCCCN3CCCCCC3)c([N+](=O)[O-])c2)cc1F | 1.51 |
| COc1ccc(C=NNc2cc(C)nc3ccc(OC)cc23)c(OC)c1 | 0.591 |
| O=[N+]([O-])c1ccc2nc(Nc3ccccc3)c(Nc3ccccc3)nc2c1 | 0.481 |
| CN(C)CCCNc1cc(-c2ccccc2)nc2ccccc12 | 0.913 |
| CCCc1ccc(C(=O)NC(=O)c2ccccc2O)cc1 | 1.05 |
| CC1=C(C(=O)OC2CCCCC2)C(c2ccc(F)c(F)c2)C2=C(CCCC2=O)N1 (centres undefined) | 0.855 |
| S=C(NN=CC=NNC(=S)Nc1ccccc1)Nc1ccccc1 | 0.104 |
| Cc1cccc(-c2nc3cc(NC(=O)c4ccc([N+](=O)[O-])o4)ccc3o2)c1 | 0.0679 |
| COc1cnc(-c2ccccn2)nc1NC(C)C | 0.0307 |
| Cc1cc(C)nc(Nc2nc(C)c3cc(C)c(C)cc3n2)n1 | 0.196 |
| O=C(O)CCNc1ccccc1[N+](=O)[O-] | 0.971 |
| CCCOC(=O)C1=C(C)NC2=C(C(=O)CC(c3ccc(OC)c(OC)c3)C2)C1c1cccc(Br)c1 (centres undefined) | 0.83 |
| COc1cncc(-c2cncc(-c3ccc(Oc4ccccc4)cc3)n2)c1 | 0.899 |
| O=c1c(=O)n(Cc2cccc(C(F)(F)F)c2)ccn1CCc1ccccc1 | 0.751 |
| O=C(CN(CCN1CCOCC1)S(=O)(=O)c1ccccn1)N1CCN(C(c2ccccc2)c2ccccc2)CC1 | 0.637 |
| N=c1c2c(n(Cc3ccccc3)c3c1CCC3)CCC2 | 0.87 |
| COc1cc(OC)c(NC(=O)C2c3ccccc3C(=O)N(CC(C)C)C2c2cccs2)cc1Cl (centres undefined) | 0.0683 |
| CCOc1ccc2nc(C)cc(Nc3ccc(C)c(Cl)c3)c2c1 | 0.852 |
| Cc1oc2c(c1C(=O)NCc1cccnc1)C(=O)c1ccccc1C2=O | 0.231 |
| CNC(=O)c1nn(C)c2c1CC(NCC1CCCCC1)CC2 (centres undefined) | 0.702 |
| COc1cc(C=C(C#N)c2nc3ccccc3[nH]2)ccc1OCc1ccccc1Cl | 0.678 |

| Structure (SMILES) | viability index |
| --- | --- |
| CCN1C(=Cc2cccc[n+]2C)C=Cc2ccccc21 | 1.01 |
| O=C1OC(c2ccccc2)=NC1=C(Cl)Cl | 1.1 |
| CC(C)=CCCC(C)=CCCC(C)NCCN1CCNCC1 (centres undefined) | 0.135 |
| CSc1ccc(C=CC(=O)NC(=O)c2ccccc2O)cc1 | 0.661 |
| Cc1cc(Nc2cccc(Cl)c2)nc2ccc(NC(=O)c3cccnc3)cc12 | 0.912 |
| CCN(CC)S(=O)(=O)c1cc(C(=O)O)ccc1Cl | 0.971 |
| CC(C)c1nc(N2CCN(C(=S)NCc3ccccc3)CC2)c(C#N)c2c1COC(C)(C)C2 | 0.0888 |
| CN1C(=O)N(C)C2(c3ccccc3)NN3C(=NC12c1ccccc1)SC1=C3C(=O)c2ccccc2C1=O (centres undefined) | 0.0309 |
| CCOC(=O)C1CCN(C(=O)c2c(C)oc3c2C(=O)c2ccccc2C3=O)CC1 | 0.0992 |
| CC(=O)N(C1=C(N2CCCC2)C(=O)c2ccccc2C1=O)c1ccc(F)cc1 | 1 |
| Cc1c2ccccc2cc(Cc2ccccc2)[n+]1C | 0.76 |
| COc1ccccc1NC1=CC(=NS(=O)(=O)c2cccs2)c2ccccc2C1=O | 0.0154 |
| CN(C)CCNc1cc(-c2ccccc2)nc2ccccc12 | 0.909 |
| CCC(=O)NC(c1cccc([N+](=O)[O-])c1)c1ccc2cccnc2c1O (centres undefined) | 1.12 |
| O=C(c1ccccc1)N1CCc2nc(Cc3ccc(F)cc3Cl)sc2C1 | 0.708 |
| CC(=O)N(C1=C(N(C)C)C(=O)c2ccccc2C1=O)c1ccc(F)c(F)c1 | 0.0288 |
| CCn1c(CSc2nc(C)cc(C)n2)nnc1SCC(N)=O | 1.13 |
| COc1ccc(-c2c[n+](CC(=O)c3cccc(OC)c3)c3n2CCC3)cc1 | 0.74 |
| CC(C)(C)NC(=S)NN=CC=NNC(=S)NC(C)(C)C | 0.299 |
| OC(COc1ccc(OCC(O)CN2CCN(C3c4ccccc4-c4ccccc43)CC2)cc1)CN1CCN(C2c3ccccc3-c3ccccc32)CC1 (centres undefined) | 0.754 |
| COc1ccc2sc(Nc3nc(-c4ccccn4)cs3)nc2c1 | 0.876 |

| Structure (SMILES) | viability index |
| --- | --- |
| COC(OC)C(C)=NNC(N)=S | 0.112 |
| O=C(c1cc2n(n1)C(C(F)(F)F)CC(c1ccc3c(c1)OCO3)N2)N1CCN(C(c2ccccc2)c2ccccc2)CC1 (centres undefined) | 0.682 |
| Cc1ccc2ccc3ccc(C)nc3c2n1 | 0.0302 |
| COc1cnc(-c2ccccn2)nc1N1CCCC1 | 0.0429 |
| CCN1CCN(c2cc(C)c3cc(NC(=O)c4cncc(Br)c4)ccc3n2)CC1 | 0.801 |
| O=C(C=Cc1ccccc1)Nc1ccc(-c2nc3cc(NC(=O)C=Cc4ccccc4)ccc3[nH]2)cc1 | 0.11 |
| N#Cc1c(-c2ccccc2)cc(N2CCN(C3CCCCC3)CC2)n2c1nc1ccccc12 | 0.822 |
| Cc1c(Cl)cccc1NC(=O)CCC(=O)NNC(=O)c1ccccc1 | 0.9 |
| Cc1cc([N+](=O)[O-])ccc1-c1ccc(C(=O)Nc2ccc(-c3nc4ccccc4[nH]3)cc2)o1 | 0.622 |
| CCCCCOC(=O)C1=C(C)NC2=C(C(=O)CC(C)(C)C2)C1c1ccncc1 (centres undefined) | 0.891 |
| O=S(=O)(c1ccc(Cl)cc1)N1CCN(C(=S)NCc2ccco2)CC1 | 0.959 |
| COc1cc2nc(N3CCN(c4nc(N)c5cc(OC)c(OC)cc5n4)CC3)nc(N)c2cc1OC | 0.0192 |
| CC(NC(=O)C(=O)N1CCCCC1)C(c1cccs1)N1CCOCC1 (centres undefined) | 0.787 |
| Cc1cc(N2CCC(C)CC2)nc(-n2nc(C)cc2C)n1 | 0 |
| CCCOC(=O)C1=C(C)NC2=C(C(=O)CC(c3ccc(OC)c(OC)c3)C2)C1c1ccc([N+](=O)[O-])cc1 (centres undefined) | 0.514 |
| COC1=C(Nc2cccc(C(F)(F)F)c2)C(=O)c2ccccc2C1=O | 0.606 |
| O=C1C(Nc2ccc(O)cc2)=CC(=NS(=O)(=O)c2cccs2)c2ccccc21 | 0.306 |
| O=C(Nc1ccc2nc3n(c(=O)c2c1)CCCCC3)C(=O)N1CCN(c2cccc(Cl)c2)CC1 | 0.432 |
| O=[N+]([O-])c1ccc2nc(NC3CCCCC3)c(NC3CCCCC3)nc2c1 | 0.86 |
| CCOc1cc([N+](=O)[O-])cc(C=Nc2cccc(NC(=O)c3ccco3)c2)c1O | 0.989 |
| Cn1c(SCc2cccc([N+](=O)[O-])c2)nc2c(c1=O)SCC2 | 0.818 |

| Structure (SMILES) | viability index |
| --- | --- |
| CC(=O)N(C1=C(N2CCCCC2)C(=O)c2ccccc2C1=O)c1ccc(F)c(F)c1 | 0.837 |
| COc1ccc(C2CC(=O)C3=C(C2)NC(=O)CC3c2ccc([N+](=O)[O-])cc2)cc1OC (centres undefined) | 0.406 |
| O=C(CNCCc1ccccc1)NC(c1ccccc1)c1ccccc1 | 0.761 |
| OC1CCCCC1C1(NC(=S)Nc2ccccc2)CCCCC1 (centres undefined) | 1.08 |
| O=C(Cc1ccc(Cl)cc1)NNS(=O)(=O)c1ccc([N+](=O)[O-])cc1 | 0.939 |
| CCC(C)NCC(O)(c1ccc(Cl)cc1)c1ccc(Cl)cc1 (centres undefined) | 0.699 |
| Oc1ccc(-c2cncnc2)cc1CNC1CCN(Cc2ccccc2)CC1 | 1 |
| Cc1ccc(-c2nc3cc(NC(=O)c4ccc(Cl)cc4Cl)ccc3o2)cc1 | 1.32 |
| CC(=O)N(C1=C(N2CCOCC2)C(=O)c2ccccc2C1=O)c1ccc(C(C)C)c(C)c1 | 0.509 |
| CCN(CC)S(=O)(=O)c1ccc2[nH]cc(C(=O)NCCCN3CCN(c4ccc(OC)cc4)CC3)c(=O)c2c1 | 1.14 |
| O=C(Nc1ccc(-c2nc3ccc(NC(=O)c4ccc(Br)o4)cc3[nH]2)cc1)c1ccc(Br)o1 | 1.1 |
| COc1ccc(Nc2nc(NN=Cc3cccc([N+](=O)[O-])c3OC)nc(Nc3ccc([N+](=O)[O-])cc3)n2)cc1 | 0.469 |
| O=[N+]([O-])c1ccc(Nc2nc(NN=Cc3ccccc3I)nc(Nc3ccccc3)n2)cc1 | 0.985 |
| O=C(Nc1ccc(-n2cnnn2)cc1)C1CCN(Cc2cc3ccccc3o2)CC1 | 0.942 |
| Cc1oc2c(c1C(=O)N1CCC(C)CC1)C(=O)c1ccccc1C2=O | 0.587 |
| O=C(Nc1ccc(-c2nnc(-c3ccc(NC(=O)c4ccccc4[N+](=O)[O-])cc3)o2)cc1)c1ccccc1[N+](=O)[O-] | 0.756 |
| CC(=O)N(C1=C(N2CCC(C)CC2)C(=O)c2ccccc2C1=O)c1cccc(F)c1 | 0.892 |
| CC(=O)Nc1ccc(-c2nc3c4ccccc4c4ccc(I)cc4c3[nH]2)cc1 | 0.762 |
| COc1ccc(Cl)cc1NC(=O)C1c2ccccc2C(=O)N(CC(C)C)C1c1cccs1 (centres undefined) | 0.426 |
| CC(=O)Nc1nc(C)c(-c2csc(Nc3ccc(C)cc3)n2)s1 | 0.351 |
| CC(C)CN1C(=O)c2ccccc2C(C(=O)Nc2ccc(F)c(Cl)c2)C1c1cccs1 (centres undefined) | 0.237 |
